About 83,000 compounds went through this panel and 20% of them were active in at least one assay; those are over-represented in the sample as a whole.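 Assay: single dose, 48 h. Readout: percent growth (0 = no net growth; negative = cell death). Active: <10.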 Unmarked numbers belong to inactive results. Active and inactive are the calls of the source.

The record followed here is PubChem BioAssay (NCI).

What all share (test): NCI-60 one-dose screen, 48 h (100 = growth as untreated, 0 = no growth, -100 = all killed)
Holding throughout (conditions): 10 µM unless noted

Test [1] deals with SK-MEL-2 melanoma.
The subject of test [2] is EKVX NSCLC.
Test [3] relates to SN12C renal.
Test [4] deals with UO-31 renal.
The subject of test [5] is TK-10 renal.
Test [6] has as its system ACHN renal.
The subject of test [7] is A498 renal.
In test [8] the test system is CCRF-CEM leukemia.
Test [9] deals with MOLT-4 leukemia.
The subject of test [10] is CAKI-1 renal.

As to `COc1ccccc1-n1cc(C#N)c(N)c1C(=O)c1ccc(Cl)cc1`, the growth in test [1] was 78.4%; in test [2] it was 86.9%; in test [3], 90%; in test [4], 77.4%; in test [5] it was 107%; in test [6], 93%. Besides, the growth in [7] was 57%; in test [8], 76.3%; in [9], 64.2%.

On to `N#Cc1cccc(CN2CCC3=C(C2)C(=O)N(Cc2ccc(Cl)cc2)C2=NCCN23)c1`, for which the growth is 39.5% in [1]; 26.8% in test [2]; 23.9% in [3]; 35.5% in [4]; 52.3% in test [5]; 33.2% in [6]. Further, the growth in test [7] is 15%; in test [8], 33.1%; in [9] it was 53.2%.

Regarding `O=C(Nc1ccc2c(ccn2Cc2ccccn2)c1)c1cnccn1`, the growth is 103% in test [1]; 75.7% in test [2]; 75.9% in [3]; 57% in test [4]; 61.9% in test [5]; 66.2% in test [10]. Besides, the growth is 40.8% in test [7] and 101% in test [9].

In the case of `Cn1ccnc1C(=O)/C=C/c1ccc(NC(=O)c2ccc(F)cc2)cc1`, the growth in test [1] is 106%; in test [2], 42.1%; in test [3] it was 25%; in test [4] it was 42.3%; in test [5], 89.5%; in test [10] it was 41.4%. Further, the growth in [7] was 78.1%; in test [8], 7.06% (active); in [9], 16.6%.

On to `CS(=O)(=O)c1ncc(-c2ccccc2)cn1`, for which the growth was 97.6% in [1]; 97.1% in test [2]; 96.4% in test [3]; 85.1% in test [4]; 97.3% in test [5]; 107% in test [10]. For the same molecule, the growth in test [7] is 86.5%; in test [8], 86.6%; in test [9] it was 97.2%.

For `COc1ccc(COc2ccc(/C=C3\C(=O)Nc4ccccc43)cc2OC)cc1`, the growth in [1] was 108%; in [2], 99.8%; in test [3], 99.6%; in test [4], 80.4%; in test [5], 113%; in test [6] it was 92.4%. In addition, the growth in test [7] was 110%; in test [8] it was 104%; in test [9] it was 102%.

For `COc1ccc([C@@H]2[C@@H](O)C(=O)N2c2cc(OC)c(OC)c(OC)c2)cc1F`, the growth in test [1] was -5.37% (active); in test [2] it was 41.8%; in test [3] it was 28.7%; in [4], 30.1%; in [5], 86.3%; in test [10] it was 30.3%. Moreover, the growth in [7] is -29.5% (active); in [8], 18.5%; in [9] it was 15.8%.

Take `Cc1ccc2c(c1)Oc1nc(N)c(C#N)c(N)c1C2Sc1ccc(F)cc1` (centres undefined): the growth is -75.2% (active) in test [1]; -98.9% (active) in test [2]; -98.4% (active) in [3]; -98.2% (active) in test [4]; -98.8% (active) in [5]; -99.8% (active) in test [10]. In addition, the growth in test [7] was -99.3% (active); in [8] it was -21.1% (active); in test [9] it was -16.6% (active).

Turning to `O=C(NNc1nc2cc(F)c(F)cc2n2cccc12)c1cnccn1`, the growth in test [1] was 46.2%; in [2], 17%; in [3], 39%; in test [4] it was 23.3%; in [5], 49.3%; in test [6] it was 17.6%. The growth in test [7] was 43.6%; in test [8], 14.4%; in test [9], 7.98% (active).

For the molecule `Cc1ccc(-n2cc(/C=N/NC(=O)c3nc(N)n[nH]3)c(-c3ccc(S(C)(=O)=O)cc3)n2)cc1`, the growth in test [1] was 103%; in [2], 92.9%; in test [3] it was 96.6%; in test [4] it was 92.6%; in [5], 119%; in [10], 92.6%. Moreover, the figures for the growth in test [7], in [8] and in test [9] were 97.6%, 84% and 97.9%, respectively.

On to `C=CCN(C)S(=O)(=O)/N=C1\NC(=O)NC1=C(Cl)Cl`, for which the growth in [1] is 90%; in test [2], 62.8%; in [3], -22.5% (active); in test [4], 92.5%; in [5], 65.7%; in test [10] it was 2.82% (active). The results for the growth in [7], in test [8] and in [9] were 97.6%, -27.1% (active) and -19.7% (active), respectively.

As for `Cc1ccc(-c2nn(-c3ccccc3)cc2/C=C/C(=O)c2ccc(NC(=O)CCCCCCC(=O)NO)cc2)cc1`, the growth in [1] was 88.2%; in test [2], 85.8%; in [3], 73.5%; in [4], 52.2%; in [5] it was 70.2%; in [10], 58.1%. The values for the growth in test [7], in test [8] and in test [9] were 58.2%, 38.8% and 38.5%, respectively.

With `O=C(CSc1nc2ccccc2c(=O)n1-c1ccccc1)Nc1cccc(C(=O)/C=C/c2ccccc2)c1`, the growth was 100% in [1]; 96.7% in test [2]; 98.4% in [3]; 76% in test [4]; 107% in [5]; 86% in test [10]. Also, the figures for the growth in test [7], in test [8] and in test [9] were 98%, 90.3% and 88.6%, respectively.

For the molecule `O=C(NCc1ncc[nH]1)c1ccc(-c2nc3ccc4[nH]ncc4c3c3c2CCCC3)cc1`, the growth is -32.6% (active) in [1]; 47.9% in test [2]; 10.5% in test [3]; 51.6% in test [4]; -2.79% (active) in test [5]; 42% in test [6]. The growth in [7] was -13.7% (active); in test [9] it was -23.5% (active).
